Measurements: PubChem BioAssay (NCI)
This is part of a sample that, as a whole, favours compounds with a hit. Of some 79,000 tested, about 15% had one in any assay. The source made the active and inactive calls. Cut-off read from the data, not from the text of the source: active = growth inhibition above about 70%; inactive = the rest.

Experiments:
[1] = NCI Yeast Anticancer Drug Screen. Data for the rad50 strain (AID 155);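 note: 0% = growth of vehicle-only cultures of the same strain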; conditions: S. cerevisiae rad50 strain growth inhibition; at 50.0 µM; active compounds read high
How it was run: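 Relative growth inhibition (compound vs vehicle) was measured in yeast with a defined repair-gene alteration.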

[2] = NCI Yeast Anticancer Drug Screen. Data for the mec2-1 strain (AID 157); conditions: S. cerevisiae mec2-1 strain, at 50.0 µM, active compounds read high
How it was run: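 Yeast mec2-1 mutant treated with compound. Readout: growth inhibition vs vehicle controls.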

[3] = NCI Yeast Anticancer Drug Screen. Data for the sgs1 mgt1 strain (AID 161);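 note: 0% = growth of cultures given vehicle only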; conditions: S. cerevisiae sgs1 mgt1 strain, at 50.0 µM, active compounds read high
How it was run: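 Inhibition of yeast growth, normalised to vehicle-treated controls, is reported for a strain bearing genetic alterations in DNA damage repair.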

[4] = NCI Yeast Anticancer Drug Screen. Data for the cln2 rad14 strain (AID 165);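 note: 0% = growth equal to vehicle treated cultures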; conditions: S. cerevisiae cln2 rad14 strain, at 50.0 µM, active compounds read high
How it was run: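 cln2 rad14 yeast strain; compound exposure; growth inhibition read vs vehicle controls.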

[5] = NCI Yeast Anticancer Drug Screen. Data for the bub3 strain (AID 167); conditions: S. cerevisiae bub3 mutant strain, at 50.0 µM, active compounds read high
How it was run: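 Screening used yeast with an engineered genetic alteration affecting cell cycle control. Compound-exposed cultures were compared with vehicle cultures, and reduced growth was taken as inhibition.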

[6] = NCI Yeast Anticancer Drug Screen. Data for the mlh1 rad18 strain (AID 175); conditions: S. cerevisiae mlh1 rad18 strain growth inhibition; at 50.0 µM; active compounds read high
How it was run: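 Yeast w/ defined DNA-repair lesions; compound exposure; growth vs vehicle controls → % inhibition.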

Measured: growth inhibition

CC(C)c1ccc(Cc2ccc(C(C)C)c(NC(=O)C(=O)Cc3cnc4ccccc4n3)c2C(C)C)c(C(C)C)c1NC(=O)C(=O)Cc1cnc2ccccc2n1
inactive: [1] -28.4% | [2] -18.4% | [3] -24.9% | [4] 14.3% | [5] -13.2% | [6] -28.8%

Cc1cc(NC(=O)N(CCCl)N=O)c(C)cc1NC(=O)c1ccccc1
inactive: [1] 24.5% | [2] -22.5% | [3] 40.5% | [4] -3.4% | [5] -0.5% | [6] 55.2%

COc1nc(NC2OC(CO)C(O)C(O)C2O)cc(=O)[nH]1 (configuration not stated)
inactive: [1] -4.2% | [2] -7.45% | [3] 1.45% | [4] -3.15% | [5] -37.7% | [6] -6.45%

NC(=O)C1CCN(S(=O)(=O)c2ccccc2)CC1
inactive: [1] -0.85% | [2] -9.1% | [3] 8.55% | [4] -37.6% | [5] -1.5% | [6] -18.4%

C/C(=N\NC(=S)N1CCCC1)c1ccc[nH]1
inactive: [1] -6.55% | [2] 3.05% | [3] -0.05% | [4] -11.6% | [5] -7.75% | [6] -2.3%

Cn1c(=O)c2c(ncn2CCNC(c2ccccc2)c2cccc(Cl)c2)n(C)c1=O (configuration not stated)
inactive: [1] 6% | [2] -8.05% | [3] 4.35% | [4] -8.3% | [5] 0.8% | [6] 12.8%

Cn1ncnc1CCc1ccccc1
inactive: [1] -10.3% | [2] -3.9% | [3] -40.5% | [4] -4.55% | [5] -14% | [6] -21.1%

COc1cc2c[n+](C)c3ccccc3c2cc1OC
inactive: [1] 4.75% | [2] 12% | [3] -16.6% | [4] -7.3% | [5] -21.1% | [6] -6.35%

CCN(CC)C(=O)Oc1cc(C(=O)N(CC)CC)c(OC(=O)N(CC)CC)cc1C(=O)N(CC)CC
inactive: [1] 5.1% | [2] 8.15% | [3] -1.6% | [4] -1.4% | [5] 1% | [6] 30.1%

CC(C)c1ccc(O)c(Cc2cc(C(C)C)cc(Cc3cc(C(C)C)ccc3O)c2O)c1
inactive: [1] -14.3% | [2] -3.2% | [3] -10.2% | [4] 4.6% | [5] 1.1% | [6] -3.25%

COC(=O)C1=NC(=O)C(C#N)=C(C(=O)OC)C1(C(=O)c1ccc(OC)cc1)c1ccc(OC)cc1 (configuration not stated)
inactive: [1] -39.9% | [2] 3.7% | [3] -9.15% | [4] 13.8% | [5] 11.9% | [6] -12.1%

CCOC(CO)OCC
inactive: [1] 28.9% | [2] -0.25% | [3] -3.4% | [4] 8.95% | [5] 13.6% | [6] -8%

CC1(C)OC2C(O1)[C@H]1OC(C(Cl)(Cl)Cl)=N[C@H]1C(I)[C@H]2N1C(=O)c2ccccc2C1=O (some centres not stated)
inactive: [1] 0.25% | [2] -45.9% | [3] -5.15% | [4] -52.6% | [5] -5.9% | [6] 3.55%

O=C(O)COc1ccc(/C=C2\SC(=S)NC2=O)cc1
inactive: [1] -3.9% | [2] -8.3% | [3] 1.6% | [4] -36.5% | [5] 18.9% | [6] -12.2%

COc1ccc(CC(=O)c2c(O)c3c(c(CC=C(C)C)c2OC)OC(C)(C)C=C3)cc1
inactive: [1] 22.4% | [2] -26.3% | [3] -14.8% | [4] 4.15% | [5] -2.75% | [6] 14.2%

O=[N+]([O-])c1ccccc1SSc1ccccc1[N+](=O)[O-]
inactive: [1] -20.4% | [2] -15.6% | [3] -36.5% | [4] -1.85% | [5] -46.4% | [6] -18.6%

OCCNCc1ccc2c(c1)OCO2
inactive: [1] -4.1% | [2] 3.85% | [3] -9.5% | [4] -4.85% | [5] -5.25% | [6] 1.4%

NC(=O)C(=O)N/N=C1\C(=O)N(c2ccc(Cl)cc2Cl)C(=O)C1C(=O)Nc1ccc(Cl)cc1Cl (configuration not stated)
inactive: [1] -0.65% | [2] -0.55% | [3] -15.5% | [4] 22.4% | [5] -14.2% | [6] -16.3%

CCSCCNC(=O)NS(=O)(=O)c1ccc(C)cc1
inactive: [1] 4.85% | [2] -0.75% | [3] -6.45% | [4] 1.55% | [5] -11.4% | [6] 14%

O=C(NC(=S)OC1CCCC1OC(=S)NC(=O)c1ccccc1)c1ccccc1 (configuration not stated)
inactive: [1] -21.5% | [2] -12.6% | [3] -10.1% | [4] 14.5% | [5] -13.2% | [6] -33.7%

CC1C(O)=C(O)c2ccccc2N1O (configuration not stated)
inactive: [1] -9.15% | [2] -11.1% | [3] -8.6% | [4] 12.5% | [5] -6.25% | [6] -10.7%

Nc1ccnc2n[nH]nc12
inactive: [1] -3.7% | [2] -2% | [3] -19.1% | [4] -9.05% | [5] 5.05% | [6] -26.8%

CCCCCCCCCCCC[N+](C)(C)Cc1cc(=O)c(O)co1
inactive: [2] 43.6% | [5] 65% | [6] 27.2%
active: [1] 71.7% | [3] 74.1% | [4] 78.8%

C/C=C\c1ccc(OCCOC(C)=O)c(OC)c1
inactive: [1] 12% | [2] -13.6% | [3] -3.4% | [4] -28.2% | [5] -9.95% | [6] -15.8%

COC(=O)c1cc2c(cc1CC1Cc3cc4c(cc3C1=O)CCC4)CCC2 (configuration not stated)
inactive: [1] -16.1% | [2] -42.3% | [3] -10.4% | [4] 9.3% | [5] 19.6% | [6] 1.65%

NC(=O)N/N=C1\CCCC(OC(=O)c2ccccc2)CC1 (configuration not stated)
inactive: [1] 2.85% | [2] -27.7% | [3] -16.8% | [4] -20.1% | [5] -1.5% | [6] -20.8%

CCOCCOCCOC(C)Oc1ccc(Cl)cc1 (configuration not stated)
inactive: [1] 4.05% | [2] 8.4% | [3] -9.05% | [4] 10.7% | [5] 6.15% | [6] 9.55%

COc1cccc(CCO)c1OC
inactive: [1] 1.3% | [2] -13.2% | [3] 10.9% | [4] -10.4% | [5] 5.2% | [6] 10.9%

CNc1ccccc1C
inactive: [1] 37.6% | [2] -15.4% | [3] -8.1% | [4] -82.1% | [5] 18.9% | [6] 23%

COc1cc2c(cc1OC)C(C(=O)O)C(c1ccccc1)N(C)C2=O (configuration not stated)
inactive: [1] -36.8% | [2] -11.8% | [3] -6.5% | [4] 19.4% | [5] -13.2% | [6] 3.25%

CC(C)(C)N1CCC(=O)C1=O
inactive: [1] 23.8% | [2] 22.9% | [3] 1.85% | [4] 7.85% | [5] 5.85% | [6] 17.8%

NC(=S)NO
inactive: [1] -1.85% | [2] -3.8% | [3] 2.35% | [4] 22.6% | [5] 8% | [6] -19.9%

CSCC(=O)c1ccccc1
inactive: [1] 17.4% | [2] 6.55% | [3] 9.25% | [4] -6.3% | [5] 2.15% | [6] 5.3%

Cc1ccc(S(=O)(=O)NNc2nc(N3CCCCC3)nc(N3CCCCC3)n2)cc1
inactive: [1] -1.25% | [2] -2.4% | [3] 8.2% | [4] -17.9% | [5] -4.85% | [6] 19.6%

CC12CC(=O)NN=C1c1ccccc1C2 (configuration not stated)
inactive: [1] 4.35% | [2] -10.8% | [3] 18.1% | [4] 29.6% | [5] -6.8% | [6] -2.8%

Cc1ccc(N=CN(C)C)c(Cl)c1
inactive: [1] -4.5% | [2] 0.8% | [3] 4.6% | [4] -16.8% | [5] -7.4% | [6] -23.1%

CC(=O)OCC1OC(N2C(=O)C(=O)c3cc(C)ccc32)C(OC(C)=O)C(OC(C)=O)C1OC(C)=O (configuration not stated)
inactive: [1] 59.8% | [2] 10.2% | [3] 5.85% | [4] 1.7% | [5] 41% | [6] 33.4%
